Laboratory results as given in the supplement of paper PMC10037445.
Over roughly 2,900 compounds, “NF-kB SEAP reporter activity, fold change vs agonist alone” has its median near 0.99; the highest 2% begin near 2.6. For the sample, the highest values were picked, then their nearest neighbours and some compounds at random.

What was measured:
RAW-Dual [1] = experiment: NF-kB SEAP reporter activity, fold change vs agonist alone; higher = enhanced NF-kB activity; details: library stock concentration (final ~1000-fold dilution): 10 mM
Procedure, shortened: (§1)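 Cytotoxic wells were those whose IncuCyte confluency was below 70% of agonist controls in both mask sets. The cells were RAW-Dual macrophages at 50,000 cells/well in DMEM on 384-well plates, dosed with 50 nL of library stock by pin tool, stimulated with a PRR agonist 1 h later, and kept at 37 °C, 5% CO2 for 20 hours. IRF and NF-κB reporter activity, as fold change over agonist-alone wells, came from supernatant read by QuantiLuc luminescence and QuantiBlue absorbance, respectively.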

RAW-Dual [2] = experiment: NF-kB SEAP reporter activity, fold change vs agonist alone; cytotoxicity flag (confluency mask): not cytotoxic; higher = enhanced NF-kB activity
Procedure, shortened: as §1

RAW-Dual [3] = experiment: NF-kB SEAP reporter activity, fold change vs agonist alone; cytotoxicity flag (confluency mask): cytotoxic (confluency <70% of control); higher = enhanced NF-kB activity
Procedure, shortened: as §1

[4] = cytotoxicity flag (confluency mask): not cytotoxic, agonist: Imiquimod (TLR7) […]
[5] = cytotoxicity flag (confluency mask): not cytotoxic, agonist: MPLA (TLR4) […]
[6] = agonist: ODN 1826 (TLR9) 0.5 ug/mL
[7] = agonist: Pam2CSK4 (TLR2/6) 0.1 ug/mL
[8] = agonist: Pam3CSK4 (TLR2/1) 0.1 ug/mL
[9] = cytotoxicity flag (confluency mask): cytotoxic (confluency <70% of control), agonist: Imiquimod (TLR7) […]
[10] = cytotoxicity flag (confluency mask): cytotoxic (confluency <70% of control), agonist: MPLA (TLR4) […]

## Cc1cc(Nc2ncnc3ccc(-c4ccc(CNCCS(C)(=O)=O)o4)cc23)ccc1Oc1ccn2ncnc2c1
RAW-Dual [1]; [4]
  NF-kB SEAP reporter activity: 1.08
RAW-Dual [1]; [5]
  NF-kB SEAP reporter activity: 1.53

## CS(=O)(=O)CCNCc1ccc(-c2ccc3ncnc(Nc4ccc(OCc5cccc(F)c5)c(Cl)c4)c3c2)o1.Cc1ccc(S(=O)(=O)O)cc1.Cc1ccc(S(=O)(=O)O)cc1 (library stock concentration (final ~1000-fold dilution): 10 mM)
RAW-Dual [2]; agonist: LPS (TLR4) 0.1 ug/mL
  NF-kB SEAP reporter activity: 4.16
RAW-Dual [2]; [6]
  NF-kB SEAP reporter activity: 0.272
RAW-Dual [2]; [7]
  NF-kB SEAP reporter activity: 0.851
RAW-Dual [2]; [8]
  NF-kB SEAP reporter activity: 1.14

## CS(=O)(=O)CCNCc1ccc(-c2ccc3ncnc(Nc4ccc(OCc5cccc(F)c5)c(Cl)c4)c3c2)o1.Cc1ccc(S(=O)(=O)O)cc1.Cc1ccc(S(=O)(=O)O)cc1.O (library stock concentration (final ~1000-fold dilution): 10 mM)
RAW-Dual [2]; agonist: LPS (TLR4) 0.1 ug/mL
  NF-kB SEAP reporter activity: 1.96
RAW-Dual [2]; [6]
  NF-kB SEAP reporter activity: 0.24
RAW-Dual [2]; [7]
  NF-kB SEAP reporter activity: 0.755
RAW-Dual [2]; [8]
  NF-kB SEAP reporter activity: 0.786

## C=CC(=O)Nc1ccc2ncnc(Nc3ccc(OCc4cccc(F)c4)c(Cl)c3)c2c1.Cc1ccc(S(=O)(=O)O)cc1
RAW-Dual [1]; [4]
  NF-kB SEAP reporter activity: 0.818
RAW-Dual [1]; [5]
  NF-kB SEAP reporter activity: 0.445

## CS(=O)(=O)CCNCc1ccc(-c2ccc3ncnc(Nc4ccc(OCc5cccc(F)c5)c(Cl)c4)c3c2)o1
RAW-Dual [1]; [4]
  NF-kB SEAP reporter activity: 2.12
RAW-Dual [1]; [5]
  NF-kB SEAP reporter activity: 2

## CC1COC(Nc2ccc3ncnc(Nc4ccc(OCc5nccs5)c(Cl)c4)c3c2)=N1 (centres undefined)
RAW-Dual [1]; [4]
  NF-kB SEAP reporter activity: 1.28
RAW-Dual [1]; [5]
  NF-kB SEAP reporter activity: 1.03

## Cc1cc(Nc2ncnc3ccc(-c4ccc(CNCCS(C)(=O)=O)o4)cc23)ccc1Oc1ccn2ncnc2c1 (library stock concentration (final ~1000-fold dilution): 10 mM)
RAW-Dual [2]; agonist: LPS (TLR4) 0.1 ug/mL
  NF-kB SEAP reporter activity: 2.19
RAW-Dual [2]; [6]
  NF-kB SEAP reporter activity: 0.229
RAW-Dual [2]; [7]
  NF-kB SEAP reporter activity: 0.997
RAW-Dual [2]; [8]
  NF-kB SEAP reporter activity: 0.811

## CS(=O)(=O)CCNCc1ccc(-c2ccc3ncnc(Nc4ccc(OCc5cccc(F)c5)c(Cl)c4)c3c2)o1 (library stock concentration (final ~1000-fold dilution): 10 mM)
RAW-Dual [2]; agonist: LPS (TLR4) 0.1 ug/mL
  NF-kB SEAP reporter activity: 2.56
RAW-Dual [2]; [6]
  NF-kB SEAP reporter activity: 0.324
RAW-Dual [2]; [7]
  NF-kB SEAP reporter activity: 0.657
RAW-Dual [2]; [8]
  NF-kB SEAP reporter activity: 1.19

## C=CC(=O)Nc1ccc2ncnc(Nc3ccc(OCc4cccc(F)c4)c(Cl)c3)c2c1.Cc1ccc(S(=O)(=O)O)cc1 (library stock concentration (final ~1000-fold dilution): 10 mM)
RAW-Dual [2]; agonist: LPS (TLR4) 0.1 ug/mL
  NF-kB SEAP reporter activity: 0.275
RAW-Dual [2]; [6]
  NF-kB SEAP reporter activity: 0.575
RAW-Dual [2]; [7]
  NF-kB SEAP reporter activity: 0.254
RAW-Dual [2]; [8]
  NF-kB SEAP reporter activity: 0.377

## CS(=O)(=O)CCNCc1ccc(-c2ccc3ncnc(Nc4ccc(OCc5cccc(F)c5)c(Cl)c4)c3c2)o1.Cc1ccc(S(=O)(=O)O)cc1.Cc1ccc(S(=O)(=O)O)cc1.O
RAW-Dual [1]; [5]
  NF-kB SEAP reporter activity: 1.99

## CC1COC(Nc2ccc3ncnc(Nc4ccc(OCc5nccs5)c(Cl)c4)c3c2)=N1 (centres undefined) (library stock concentration (final ~1000-fold dilution): 10 mM)
RAW-Dual [2]; agonist: LPS (TLR4) 0.1 ug/mL
  NF-kB SEAP reporter activity: 0.991
RAW-Dual [2]; [6]
  NF-kB SEAP reporter activity: 0.507
RAW-Dual [2]; [7]
  NF-kB SEAP reporter activity: 0.602
RAW-Dual [2]; [8]
  NF-kB SEAP reporter activity: 0.911

## CCCC1CC(C(=O)NC(C(C)Cl)C2OC(SC)C(O)C(O)C2O)N(C)C1 (centres undefined) (library stock concentration (final ~1000-fold dilution): 10 mM)
RAW-Dual [2]; agonist: LPS (TLR4) 0.1 ug/mL
  NF-kB SEAP reporter activity: 1.14
RAW-Dual [2]; [6]
  NF-kB SEAP reporter activity: 1.04
RAW-Dual [2]; [7]
  NF-kB SEAP reporter activity: 1.04
RAW-Dual [2]; [8]
  NF-kB SEAP reporter activity: 1.17

## CCCC1CC(C(=O)NC(C(C)Cl)C2OC(SC)C(O)C(O)C2O)N(C)C1 (centres undefined)
RAW-Dual [1]; [4]
  NF-kB SEAP reporter activity: 1.02
RAW-Dual [1]; [5]
  NF-kB SEAP reporter activity: 1.07

## COc1cccc2c1C(=O)c1c(O)c3c(c(O)c1C2=O)CC(O)(C(C)=O)CC3OC1CC(N)C(O)C(C)O1.Cl (centres undefined) (library stock concentration (final ~1000-fold dilution): 10 mM)
RAW-Dual [3]; agonist: LPS (TLR4) 0.1 ug/mL
  NF-kB SEAP reporter activity: 0.249
RAW-Dual [3]; [6]
  NF-kB SEAP reporter activity: 0.191
RAW-Dual [3]; [7]
  NF-kB SEAP reporter activity: 0.0932
RAW-Dual [3]; [8]
  NF-kB SEAP reporter activity: 0.195

## COc1cccc2c1C(=O)c1c(O)c3c(c(O)c1C2=O)CC(O)(C(C)=O)CC3OC1CC(N)C(O)C(C)O1.Cl (centres undefined)
RAW-Dual [1]; [9]
  NF-kB SEAP reporter activity: 0.365
RAW-Dual [1]; [10]
  NF-kB SEAP reporter activity: 0.213

## CC1CN(CC(Cc2ccccc2)C(=O)NCC(=O)O)CCC1(C)c1cccc(O)c1 (centres undefined) (library stock concentration (final ~1000-fold dilution): 10 mM)
RAW-Dual [2]; agonist: LPS (TLR4) 0.1 ug/mL
  NF-kB SEAP reporter activity: 1.51
RAW-Dual [2]; [6]
  NF-kB SEAP reporter activity: 1.01
RAW-Dual [2]; [7]
  NF-kB SEAP reporter activity: 0.937
RAW-Dual [2]; [8]
  NF-kB SEAP reporter activity: 0.609

## CC1CN(CC(Cc2ccccc2)C(=O)NCC(=O)O)CCC1(C)c1cccc(O)c1 (centres undefined)
RAW-Dual [1]; [4]
  NF-kB SEAP reporter activity: 1.03
RAW-Dual [1]; [5]
  NF-kB SEAP reporter activity: 1.01

## Cn1cc(Nc2nccc(N3CC4CCC(C3)N4C(=O)C3CC3(F)F)n2)cn1 (centres undefined) (library stock concentration (final ~1000-fold dilution): 10 mM)
RAW-Dual [2]; agonist: LPS (TLR4) 0.1 ug/mL
  NF-kB SEAP reporter activity: 0.973
RAW-Dual [2]; [6]
  NF-kB SEAP reporter activity: 1.3
RAW-Dual [2]; [7]
  NF-kB SEAP reporter activity: 1.69
RAW-Dual [2]; [8]
  NF-kB SEAP reporter activity: 2.02

## Cn1cc(Nc2nccc(N3CC4CCC(C3)N4C(=O)C3CC3(F)F)n2)cn1 (centres undefined)
RAW-Dual [1]; [4]
  NF-kB SEAP reporter activity: 1.19
RAW-Dual [1]; [5]
  NF-kB SEAP reporter activity: 0.995

## CC(NCCC(c1ccccc1)c1ccccc1)c1ccccc1.Cl (centres undefined)
RAW-Dual [1]; [10]
  NF-kB SEAP reporter activity: 1.24

## CC(NCCC(c1ccccc1)c1ccccc1)c1ccccc1.Cl (centres undefined) (library stock concentration (final ~1000-fold dilution): 10 mM)
RAW-Dual [3]; agonist: LPS (TLR4) 0.1 ug/mL
  NF-kB SEAP reporter activity: 1.18
RAW-Dual [3]; [6]
  NF-kB SEAP reporter activity: 0.723
RAW-Dual [3]; [7]
  NF-kB SEAP reporter activity: 0.754
RAW-Dual [3]; [8]
  NF-kB SEAP reporter activity: 0.637

## CCCCCCCCCCCC(CC1OC(=O)C1CCCCCC)OC(=O)C(CC(C)C)NC=O (centres undefined)
RAW-Dual [1]; [4]
  NF-kB SEAP reporter activity: 0.823
RAW-Dual [1]; [5]
  NF-kB SEAP reporter activity: 0.902

## CCCCCCCCCCCC(CC1OC(=O)C1CCCCCC)OC(=O)C(CC(C)C)NC=O (centres undefined) (library stock concentration (final ~1000-fold dilution): 10 mM)
RAW-Dual [2]; agonist: LPS (TLR4) 0.1 ug/mL
  NF-kB SEAP reporter activity: 1.07
RAW-Dual [2]; [6]
  NF-kB SEAP reporter activity: 1.02
RAW-Dual [2]; [7]
  NF-kB SEAP reporter activity: 0.959
RAW-Dual [2]; [8]
  NF-kB SEAP reporter activity: 0.978

## CN(C)C/C=C/C(=O)Nc1ccc(C(=O)Nc2cccc(Nc3ncc(Cl)c(-c4c[nH]c5ccccc45)n3)c2)cc1.Cl.Cl
RAW-Dual [1]; [9]
  NF-kB SEAP reporter activity: 0.142
RAW-Dual [1]; [10]
  NF-kB SEAP reporter activity: 0.258

## CN(C)C/C=C/C(=O)Nc1ccc(C(=O)Nc2cccc(Nc3ncc(Cl)c(-c4c[nH]c5ccccc45)n3)c2)cc1.Cl.Cl (library stock concentration (final ~1000-fold dilution): 10 mM)
RAW-Dual [3]; agonist: LPS (TLR4) 0.1 ug/mL
  NF-kB SEAP reporter activity: 0.242
RAW-Dual [3]; [6]
  NF-kB SEAP reporter activity: 0.189
RAW-Dual [3]; [7]
  NF-kB SEAP reporter activity: 0.0773
RAW-Dual [3]; [8]
  NF-kB SEAP reporter activity: 0.176
